Test results as given in PubChem BioAssay AID1851 (National Center for Advancing Translational Sciences (NCATS), 2009).
Out of some 16,000 compounds screened, about 5,100 (32%) were called active. Not shown: some 25% with an inconclusive outcome. Some of the results follow. Values without a mark were called inactive. Calls come from the whole dose curve; as a rule, active = well fitted curve in the direction sought with a large enough effect; inconclusive = small, poorly fitted or top-dose-only effect, or effect the other way; inactive = no such curve, though single readings can be large or run the other way.
% is set by controls: 0 for no effect and ±100 for the full control effect.

What follows are molecules tested against Cytochrome P450 3A4 (Homo sapiens) (UniProt P08684) (assay: Cytochrome panel assay with activity outcomes). Conditions: recombinant CYP, pro-luciferin dealkylation, luminescence, p450-cyp3a4; series mostly up to 57.1 µM; activity, negative = inhibition: at the top concentration.
Cytochrome P450 3A4 (Homo sapiens), sequence (P08684 whole entry, looked up): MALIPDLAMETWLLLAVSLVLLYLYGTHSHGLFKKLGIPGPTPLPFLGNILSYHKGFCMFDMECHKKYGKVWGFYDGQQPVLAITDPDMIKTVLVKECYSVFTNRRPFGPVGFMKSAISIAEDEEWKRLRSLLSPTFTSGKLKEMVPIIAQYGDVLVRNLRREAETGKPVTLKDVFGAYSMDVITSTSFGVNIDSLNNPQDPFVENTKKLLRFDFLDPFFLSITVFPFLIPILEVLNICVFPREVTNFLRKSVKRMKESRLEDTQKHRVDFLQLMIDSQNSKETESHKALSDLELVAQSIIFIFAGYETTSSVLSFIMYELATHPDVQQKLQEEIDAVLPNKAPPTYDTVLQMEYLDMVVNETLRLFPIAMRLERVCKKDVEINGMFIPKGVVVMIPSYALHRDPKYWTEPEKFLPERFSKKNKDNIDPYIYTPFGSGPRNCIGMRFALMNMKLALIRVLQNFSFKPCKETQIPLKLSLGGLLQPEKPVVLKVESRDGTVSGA
In the case of COc1ccc(C(=O)N2CCC3(CCN(Cc4ccccc4OC)CC3)CC2)cc1, the “activity, negative = inhibition” value is reported as -0.0167%. With COc1cccc(C(=O)Nc2ccc(NC(=O)c3ccco3)cn2)c1 the activity, negative = inhibition was -4.16% [at 2.29 µM]. In the case of CS(=O)(=O)Nc1cccc(-c2cncnc2NCc2cccs2)c1, the AC50 is reported as 398 nM (active). In the case of Cc1cccc(NC(=O)NNC(=O)c2cc(-c3ccccc3Cl)nc3ccccc23)c1, the AC50 is reported as 3980 nM (active). With COc1cccc(-c2nccc(-n3ccnc3)n2)c1 the AC50 was 1000 nM (active). For Cc1cc(O)c(C(C)C)cc1N=Cc1ccccc1O, the AC50 was 3160 nM (active). COc1ccc(-c2nc(-c3ccccc3)c(-c3cc([N+](=O)[O-])ccc3C)[nH]2)cc1O was tested, and the AC50 was 5010 nM (active). CCn1ncc(C(=O)Nc2cc(C)on2)c1C showed an activity, negative = inhibition of 6.4% [at 2.29 µM]. In the case of COc1cccc(/C=N/NC(=O)c2cccc([N+](=O)[O-])c2)c1OS(=O)(=O)c1ccc(C)cc1, the AC50 is reported as 1120 nM (active). COc1nc(OCCNC(C)=O)nc(N(C)C)n1 showed an activity, negative = inhibition of 4.84% [at 2.29 µM]. CN(C)CCNC(=O)C1CCCNC1=O (centres undefined) was tested, and the “activity, negative = inhibition” value was 25.9%. Work on Cc1c(Nc2ncccc2C(=O)O)cccc1C(F)(F)F yielded an activity, negative = inhibition of -24.2% [at 25.6 µM]. CCCCOC(OCCCC)[C@H](O)CSc1ccc2ccccc2c1 was tested, and the AC50 was 5010 nM (active). Clc1ccc(Cl)c(SCCCN2CCNCC2)c1 was tested, and the activity, negative = inhibition was -17% [at 11.4 µM]. With C=CC[C@@H](C(=O)O)c1ccccc1 the activity, negative = inhibition was -1.41% [at 11.4 µM]. In the case of N#Cc1cccc(-c2nccc(-n3ccnc3)n2)c1, the AC50 is reported as 2510 nM (active). O=C(CCNc1cccc(Cl)c1)c1cccs1 was tested, and the AC50 was 14100 nM (active). N=C(N)S[C@H]1c2ccccc2-c2cc([N+](=O)[O-])ccc21 was tested, and the AC50 was 5010 nM (active). With NC(N)=NC(N)=Nc1ccc(S(=O)(=O)O)cc1 the “activity, negative = inhibition” value was -0.586% [at 11.4 µM]. Work on CN(C)c1ccc2nc3c(C(=O)O)cc(=O)c(O)c-3oc2c1 yielded an activity, negative = inhibition of -10.3% [at 11.4 µM]. With N[C@@H]1[C@@H]2[C@@H]3C[C@H]4N(CC[C@@]14C(=O)C(=O)O)CC3=CCO[C@@H]2CC(=O)O the activity, negative = inhibition was -11.7% [at 11.4 µM]. Cc1cnc(CNc2ncnc3ccc(-c4cccc(NS(C)(=O)=O)c4)cc23)cn1 was tested, and the AC50 was 12600 nM (active). With COc1ccc(C(=O)Nc2ccc(C(=O)OCC(=O)c3ccccc3)cc2)cc1 the “activity, negative = inhibition” value was 17.9%. c1cn(-c2ccnc(-c3ccc4c(c3)OCO4)n2)cn1 was tested, and the AC50 was 631 nM (active). In the case of Cc1cccc(CNc2ncncc2-c2cccc(NS(C)(=O)=O)c2)c1, the AC50 is reported as 158 nM (active). CCOC(=O)c1ccc(Cl)c(NC(=O)c2ccc(-c3ccccc3)cc2)c1 was tested, and the “activity, negative = inhibition” value was 6.61% [at 11.4 µM]. Molecule O=C(O)CCCc1ccc2ccccc2c1 has an activity, negative = inhibition of -5.59% [at 11.4 µM]. In the case of Cc1ccc(C(=O)Nc2ccc(Cc3ccncc3)cc2)cc1[N+](=O)[O-], the AC50 is reported as 355 nM (active). CCC(=O)Nc1ccc(C(=O)OCC(=O)c2ccc(C)c([N+](=O)[O-])c2)cc1 was tested, and the AC50 was 7940 nM (active). CNC[C@@H](SC)c1ccc(O)c(O)c1 was tested, and the activity, negative = inhibition was -6.87% [at 11.4 µM]. In the case of COc1cc(/C=N/NC(=O)c2cccc([N+](=O)[O-])c2)ccc1OCc1ccc(C)cc1, the AC50 is reported as 1410 nM (active). For Clc1ccc(-c2noc(CN3CCCCC3)n2)cc1, the “activity, negative = inhibition” value was -11.9% [at 11.4 µM]. Cc1ccc(NC(=O)c2cc(Cl)nc3ccccc23)cc1 was tested, and the AC50 was 10000 nM (active). In the case of O=S(=O)(c1ccc(Br)cc1)N1CCN(S(=O)(=O)c2ccc(Br)cc2)CC1, the activity, negative = inhibition is reported as 0.222% [at 11.4 µM]. With CS(=O)(=O)Nc1c(O)ccc2c1CCC[C@H]2C1=NCCN1 the AC50 was “inactive”. For CO/N=C\[C@@H](NS(=O)(=O)c1ccc(C)cc1)[C@H](C)/C=C\CC(=O)OC, the activity, negative = inhibition was -67.3% [at 11.4 µM]. Cc1cc(C)n(CC(=O)N/N=C/c2ccco2)n1 was tested, and the “activity, negative = inhibition” value was 8.54%. With COC(=O)c1ccc(NC(=S)NC2CCCCC2)cc1 the “activity, negative = inhibition” value was -15.8%. In the case of CC(C)(C)Nc1nc(N2CCCC2)nc(N2CCCC2)n1, the activity, negative = inhibition is reported as 11.3% [at 2.29 µM]. In the case of O=C(CSc1nnc(-c2ccncc2)n1Cc1ccccc1)Nc1nccs1, the activity, negative = inhibition is reported as -23.1% [at 2.29 µM]. In the case of Cc1nc(-c2c(C(F)(F)F)noc2-c2ccc(O)cc2O)cs1, the AC50 is reported as 501 nM (active). In the case of N#Cc1cccc(-c2cc(-n3ccnc3)ncn2)c1, the AC50 is reported as 398 nM (active). With COc1cc(C(=O)NCCC(C)C)c([N+](=O)[O-])cc1OC the AC50 was 15800 nM (active). In the case of CN(C)c1ccc(-c2cc(-n3ccnc3)ncn2)cc1, the AC50 is reported as 63.1 nM (active). CC(C)NC(=O)/C(=N\O)c1ccccc1 was tested, and the “activity, negative = inhibition” value was 0.0184%. In the case of O=C(Nc1ccc(Cl)cc1C(F)(F)F)c1ccc(Cl)cc1, the “activity, negative = inhibition” value is reported as -10.5%. In the case of S=c1[nH]nc(C2CCCCC2)n1/N=C/c1cccs1, the AC50 is reported as 12600 nM (active). In the case of CCCCN(C)CCCNC(=O)CCn1nc(-c2ccccc2)ccc1=O, the “activity, negative = inhibition” value is reported as 20.3%. With CC(C)(C)c1ccc(S(=O)(=O)/C=C\C#N)cc1 the AC50 was 25100 nM (active). With Cc1nc(Oc2ccc(Cl)cc2)c2oc3ccccc3c2n1 the activity, negative = inhibition was 5.99% [at 2.29 µM]. c1ccc(CCCNc2nnnc3ccccc23)cc1 showed an activity, negative = inhibition of -29.6% [at 11.4 µM]. For COc1cc(/C=N\Nc2ccc([N+](=O)[O-])cc2)ccc1OCC(=O)Nc1ccc(C)c(C)c1, the AC50 was 3980 nM (active). In the case of O=C(NOC(=O)c1cc(Br)ccc1Cl)c1cccs1, the “activity, negative = inhibition” value is reported as 8.25%. In the case of CN(Cc1ccco1)c1ccnc(-c2ccoc2)n1, the AC50 is reported as “inactive”. Work on c1c[nH]c(CN2CCOCC2)n1 yielded an activity, negative = inhibition of -23.7% [at 11.4 µM]. With COc1nc(N)nc2c1ncn2[C@@H]1C[C@H](O)[C@@H](CO)O1 the activity, negative = inhibition was -13.7% [at 11.4 µM]. In the case of CCOC(=S)NC(=O)c1sc2ccccc2c1Cl, the “activity, negative = inhibition” value is reported as -1.55%. With c1cncc(-c2cc(-n3ccnc3)ncn2)c1 the AC50 was 1580 nM (active). In the case of CS(=O)(=O)Nc1cccc(-c2cncnc2NCc2cccnc2)c1, the AC50 is reported as 1000 nM (active).
